According to the supplement of paper PMC11732987, “Enantioselective OTUD7B fragment discovery through chemoproteomics screening and high-throughput optimisation” (Communications Chemistry, 2025):

Assays:
Assay in all cases: log2 ratio of Biotin-Ahx-Ub-VS probe labelling (fragment/DMSO); higher = less target engagement (more negative = stronger competition), active = hit call of the paper (q ≤ 0.05, log2 ratio ≤ -1)
Settings in all cases: compound concentration: 200 uM; treatment time: 3 h
USP34 = USP34 (UniProt Q70CQ2)
In short: (§1)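 Labelled DUBs from HEK293T lysate were NeutrAvidin-enriched, digested with LysC and trypsin, and run by diaPASEF LC-MS/MS. Before that, each 495 µg sample in Tris/CHAPS/IGEPAL buffer with protease inhibitors was treated in triplicate with fragment at 200 µM or vehicle for 3 h, then with Biotin-Ahx-Ub-VS at 0.5 µM final for 1 h. Values are average log2 ratios of fragment over vehicle by unpaired t-test, based on global-median-normalised Spectronaut label-free quantities from proteins with ≥2 unique peptides.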

USP36 = biological target: T1, USP36 (UniProt Q9P275)
T1 sequence (whole entry): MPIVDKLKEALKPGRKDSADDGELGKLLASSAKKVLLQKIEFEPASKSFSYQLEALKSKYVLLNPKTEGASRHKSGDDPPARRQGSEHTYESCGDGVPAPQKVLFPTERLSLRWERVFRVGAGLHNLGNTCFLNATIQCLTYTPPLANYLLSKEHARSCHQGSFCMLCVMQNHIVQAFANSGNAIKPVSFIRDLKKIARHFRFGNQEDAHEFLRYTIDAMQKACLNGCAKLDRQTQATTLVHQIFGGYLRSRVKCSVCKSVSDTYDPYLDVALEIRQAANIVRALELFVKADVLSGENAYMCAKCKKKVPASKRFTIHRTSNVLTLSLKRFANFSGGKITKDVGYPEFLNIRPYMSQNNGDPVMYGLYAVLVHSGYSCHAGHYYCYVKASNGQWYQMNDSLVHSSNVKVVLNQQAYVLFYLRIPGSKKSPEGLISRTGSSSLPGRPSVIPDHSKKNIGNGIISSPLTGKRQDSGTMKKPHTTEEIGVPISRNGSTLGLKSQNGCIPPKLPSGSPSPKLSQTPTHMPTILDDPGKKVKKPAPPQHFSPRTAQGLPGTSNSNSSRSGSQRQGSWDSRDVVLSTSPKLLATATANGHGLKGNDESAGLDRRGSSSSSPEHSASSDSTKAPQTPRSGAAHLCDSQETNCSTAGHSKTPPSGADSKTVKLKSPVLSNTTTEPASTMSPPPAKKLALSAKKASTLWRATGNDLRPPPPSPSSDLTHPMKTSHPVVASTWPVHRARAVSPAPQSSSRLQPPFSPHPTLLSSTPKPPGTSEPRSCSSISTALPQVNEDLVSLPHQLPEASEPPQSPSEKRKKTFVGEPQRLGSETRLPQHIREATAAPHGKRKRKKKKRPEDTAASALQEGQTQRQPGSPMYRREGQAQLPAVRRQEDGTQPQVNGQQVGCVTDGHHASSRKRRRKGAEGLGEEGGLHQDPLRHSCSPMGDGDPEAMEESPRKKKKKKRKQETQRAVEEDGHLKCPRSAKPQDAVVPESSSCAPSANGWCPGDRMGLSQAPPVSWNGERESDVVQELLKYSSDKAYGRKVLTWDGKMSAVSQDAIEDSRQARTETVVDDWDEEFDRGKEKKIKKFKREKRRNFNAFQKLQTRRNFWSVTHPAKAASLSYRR
In short: as §1

USP38 = biological target: T2, USP38 (UniProt Q8NB14)
T2 sequence (whole entry): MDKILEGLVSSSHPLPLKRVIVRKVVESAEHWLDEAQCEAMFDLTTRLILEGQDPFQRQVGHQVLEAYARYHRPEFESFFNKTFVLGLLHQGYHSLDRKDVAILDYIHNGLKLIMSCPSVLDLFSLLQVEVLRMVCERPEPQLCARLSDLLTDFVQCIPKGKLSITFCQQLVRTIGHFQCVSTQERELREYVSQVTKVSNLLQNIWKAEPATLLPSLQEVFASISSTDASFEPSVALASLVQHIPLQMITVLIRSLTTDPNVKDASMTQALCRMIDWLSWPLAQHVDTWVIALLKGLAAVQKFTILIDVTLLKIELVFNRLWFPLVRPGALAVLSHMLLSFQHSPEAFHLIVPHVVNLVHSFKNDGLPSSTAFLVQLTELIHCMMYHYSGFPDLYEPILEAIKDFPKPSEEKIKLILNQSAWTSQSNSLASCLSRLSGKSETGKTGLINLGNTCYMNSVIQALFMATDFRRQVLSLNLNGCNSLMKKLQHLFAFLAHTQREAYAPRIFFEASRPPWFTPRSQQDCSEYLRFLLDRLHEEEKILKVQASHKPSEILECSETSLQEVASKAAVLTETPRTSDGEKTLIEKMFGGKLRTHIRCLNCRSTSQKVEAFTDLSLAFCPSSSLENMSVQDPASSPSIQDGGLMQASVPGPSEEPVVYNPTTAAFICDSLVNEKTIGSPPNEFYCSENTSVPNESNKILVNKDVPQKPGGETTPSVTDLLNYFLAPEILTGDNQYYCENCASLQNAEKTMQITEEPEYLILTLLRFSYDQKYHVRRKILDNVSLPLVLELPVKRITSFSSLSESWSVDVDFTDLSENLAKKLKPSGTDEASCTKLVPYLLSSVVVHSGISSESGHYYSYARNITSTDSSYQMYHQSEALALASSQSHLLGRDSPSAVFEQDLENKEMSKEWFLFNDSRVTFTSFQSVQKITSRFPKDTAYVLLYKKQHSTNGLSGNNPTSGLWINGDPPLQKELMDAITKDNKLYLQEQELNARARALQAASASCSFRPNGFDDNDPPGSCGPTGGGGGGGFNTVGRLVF
In short: as §1

USP39 = biological target: T3, USP39 (UniProt Q53GS9)
T3 sequence (whole entry): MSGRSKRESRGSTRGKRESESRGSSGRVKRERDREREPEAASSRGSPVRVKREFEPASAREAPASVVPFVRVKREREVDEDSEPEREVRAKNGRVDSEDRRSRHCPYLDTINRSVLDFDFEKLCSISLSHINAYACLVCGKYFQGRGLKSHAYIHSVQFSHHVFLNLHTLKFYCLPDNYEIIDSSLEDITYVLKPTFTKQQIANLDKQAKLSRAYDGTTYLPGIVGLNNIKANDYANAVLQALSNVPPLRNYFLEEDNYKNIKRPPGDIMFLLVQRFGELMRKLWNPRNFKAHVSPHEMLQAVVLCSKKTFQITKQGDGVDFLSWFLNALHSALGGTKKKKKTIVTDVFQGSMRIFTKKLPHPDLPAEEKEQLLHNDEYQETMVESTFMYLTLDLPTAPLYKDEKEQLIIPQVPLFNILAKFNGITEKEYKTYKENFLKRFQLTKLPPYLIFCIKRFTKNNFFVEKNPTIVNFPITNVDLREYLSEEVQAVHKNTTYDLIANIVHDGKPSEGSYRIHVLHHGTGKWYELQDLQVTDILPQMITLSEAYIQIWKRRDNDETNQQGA
In short: as §1

USP4 = biological target: T4, USP4 (UniProt Q13107)
T4 sequence (whole entry): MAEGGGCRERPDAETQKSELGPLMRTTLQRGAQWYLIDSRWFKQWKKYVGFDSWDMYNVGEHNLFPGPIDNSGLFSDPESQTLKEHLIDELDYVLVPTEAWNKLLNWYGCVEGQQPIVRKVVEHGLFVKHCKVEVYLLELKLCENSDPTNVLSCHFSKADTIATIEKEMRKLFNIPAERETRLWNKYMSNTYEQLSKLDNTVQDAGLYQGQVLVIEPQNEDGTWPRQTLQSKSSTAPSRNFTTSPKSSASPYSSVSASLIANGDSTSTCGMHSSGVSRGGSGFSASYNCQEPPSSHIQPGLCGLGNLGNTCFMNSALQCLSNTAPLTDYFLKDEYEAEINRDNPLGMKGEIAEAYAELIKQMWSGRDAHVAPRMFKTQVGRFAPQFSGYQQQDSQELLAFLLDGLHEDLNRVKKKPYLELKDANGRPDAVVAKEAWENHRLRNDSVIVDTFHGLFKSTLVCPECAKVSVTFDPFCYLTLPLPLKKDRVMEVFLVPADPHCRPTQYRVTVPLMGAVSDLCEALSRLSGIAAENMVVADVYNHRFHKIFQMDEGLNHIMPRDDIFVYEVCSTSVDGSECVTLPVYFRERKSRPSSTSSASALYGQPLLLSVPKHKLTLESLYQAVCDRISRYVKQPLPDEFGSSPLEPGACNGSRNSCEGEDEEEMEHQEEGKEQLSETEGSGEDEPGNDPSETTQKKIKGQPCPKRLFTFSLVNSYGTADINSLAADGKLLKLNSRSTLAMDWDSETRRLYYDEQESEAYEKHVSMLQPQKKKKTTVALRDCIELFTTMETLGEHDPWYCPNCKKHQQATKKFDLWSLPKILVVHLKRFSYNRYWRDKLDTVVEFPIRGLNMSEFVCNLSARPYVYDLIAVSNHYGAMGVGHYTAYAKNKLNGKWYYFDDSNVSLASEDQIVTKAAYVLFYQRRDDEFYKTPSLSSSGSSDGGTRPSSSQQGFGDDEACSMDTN
In short: as §1

Measured: log2 ratio of Biotin-Ahx-Ub-VS probe labelling

Sequence of USP34 (Q70CQ2 whole entry, the tested form may be a part): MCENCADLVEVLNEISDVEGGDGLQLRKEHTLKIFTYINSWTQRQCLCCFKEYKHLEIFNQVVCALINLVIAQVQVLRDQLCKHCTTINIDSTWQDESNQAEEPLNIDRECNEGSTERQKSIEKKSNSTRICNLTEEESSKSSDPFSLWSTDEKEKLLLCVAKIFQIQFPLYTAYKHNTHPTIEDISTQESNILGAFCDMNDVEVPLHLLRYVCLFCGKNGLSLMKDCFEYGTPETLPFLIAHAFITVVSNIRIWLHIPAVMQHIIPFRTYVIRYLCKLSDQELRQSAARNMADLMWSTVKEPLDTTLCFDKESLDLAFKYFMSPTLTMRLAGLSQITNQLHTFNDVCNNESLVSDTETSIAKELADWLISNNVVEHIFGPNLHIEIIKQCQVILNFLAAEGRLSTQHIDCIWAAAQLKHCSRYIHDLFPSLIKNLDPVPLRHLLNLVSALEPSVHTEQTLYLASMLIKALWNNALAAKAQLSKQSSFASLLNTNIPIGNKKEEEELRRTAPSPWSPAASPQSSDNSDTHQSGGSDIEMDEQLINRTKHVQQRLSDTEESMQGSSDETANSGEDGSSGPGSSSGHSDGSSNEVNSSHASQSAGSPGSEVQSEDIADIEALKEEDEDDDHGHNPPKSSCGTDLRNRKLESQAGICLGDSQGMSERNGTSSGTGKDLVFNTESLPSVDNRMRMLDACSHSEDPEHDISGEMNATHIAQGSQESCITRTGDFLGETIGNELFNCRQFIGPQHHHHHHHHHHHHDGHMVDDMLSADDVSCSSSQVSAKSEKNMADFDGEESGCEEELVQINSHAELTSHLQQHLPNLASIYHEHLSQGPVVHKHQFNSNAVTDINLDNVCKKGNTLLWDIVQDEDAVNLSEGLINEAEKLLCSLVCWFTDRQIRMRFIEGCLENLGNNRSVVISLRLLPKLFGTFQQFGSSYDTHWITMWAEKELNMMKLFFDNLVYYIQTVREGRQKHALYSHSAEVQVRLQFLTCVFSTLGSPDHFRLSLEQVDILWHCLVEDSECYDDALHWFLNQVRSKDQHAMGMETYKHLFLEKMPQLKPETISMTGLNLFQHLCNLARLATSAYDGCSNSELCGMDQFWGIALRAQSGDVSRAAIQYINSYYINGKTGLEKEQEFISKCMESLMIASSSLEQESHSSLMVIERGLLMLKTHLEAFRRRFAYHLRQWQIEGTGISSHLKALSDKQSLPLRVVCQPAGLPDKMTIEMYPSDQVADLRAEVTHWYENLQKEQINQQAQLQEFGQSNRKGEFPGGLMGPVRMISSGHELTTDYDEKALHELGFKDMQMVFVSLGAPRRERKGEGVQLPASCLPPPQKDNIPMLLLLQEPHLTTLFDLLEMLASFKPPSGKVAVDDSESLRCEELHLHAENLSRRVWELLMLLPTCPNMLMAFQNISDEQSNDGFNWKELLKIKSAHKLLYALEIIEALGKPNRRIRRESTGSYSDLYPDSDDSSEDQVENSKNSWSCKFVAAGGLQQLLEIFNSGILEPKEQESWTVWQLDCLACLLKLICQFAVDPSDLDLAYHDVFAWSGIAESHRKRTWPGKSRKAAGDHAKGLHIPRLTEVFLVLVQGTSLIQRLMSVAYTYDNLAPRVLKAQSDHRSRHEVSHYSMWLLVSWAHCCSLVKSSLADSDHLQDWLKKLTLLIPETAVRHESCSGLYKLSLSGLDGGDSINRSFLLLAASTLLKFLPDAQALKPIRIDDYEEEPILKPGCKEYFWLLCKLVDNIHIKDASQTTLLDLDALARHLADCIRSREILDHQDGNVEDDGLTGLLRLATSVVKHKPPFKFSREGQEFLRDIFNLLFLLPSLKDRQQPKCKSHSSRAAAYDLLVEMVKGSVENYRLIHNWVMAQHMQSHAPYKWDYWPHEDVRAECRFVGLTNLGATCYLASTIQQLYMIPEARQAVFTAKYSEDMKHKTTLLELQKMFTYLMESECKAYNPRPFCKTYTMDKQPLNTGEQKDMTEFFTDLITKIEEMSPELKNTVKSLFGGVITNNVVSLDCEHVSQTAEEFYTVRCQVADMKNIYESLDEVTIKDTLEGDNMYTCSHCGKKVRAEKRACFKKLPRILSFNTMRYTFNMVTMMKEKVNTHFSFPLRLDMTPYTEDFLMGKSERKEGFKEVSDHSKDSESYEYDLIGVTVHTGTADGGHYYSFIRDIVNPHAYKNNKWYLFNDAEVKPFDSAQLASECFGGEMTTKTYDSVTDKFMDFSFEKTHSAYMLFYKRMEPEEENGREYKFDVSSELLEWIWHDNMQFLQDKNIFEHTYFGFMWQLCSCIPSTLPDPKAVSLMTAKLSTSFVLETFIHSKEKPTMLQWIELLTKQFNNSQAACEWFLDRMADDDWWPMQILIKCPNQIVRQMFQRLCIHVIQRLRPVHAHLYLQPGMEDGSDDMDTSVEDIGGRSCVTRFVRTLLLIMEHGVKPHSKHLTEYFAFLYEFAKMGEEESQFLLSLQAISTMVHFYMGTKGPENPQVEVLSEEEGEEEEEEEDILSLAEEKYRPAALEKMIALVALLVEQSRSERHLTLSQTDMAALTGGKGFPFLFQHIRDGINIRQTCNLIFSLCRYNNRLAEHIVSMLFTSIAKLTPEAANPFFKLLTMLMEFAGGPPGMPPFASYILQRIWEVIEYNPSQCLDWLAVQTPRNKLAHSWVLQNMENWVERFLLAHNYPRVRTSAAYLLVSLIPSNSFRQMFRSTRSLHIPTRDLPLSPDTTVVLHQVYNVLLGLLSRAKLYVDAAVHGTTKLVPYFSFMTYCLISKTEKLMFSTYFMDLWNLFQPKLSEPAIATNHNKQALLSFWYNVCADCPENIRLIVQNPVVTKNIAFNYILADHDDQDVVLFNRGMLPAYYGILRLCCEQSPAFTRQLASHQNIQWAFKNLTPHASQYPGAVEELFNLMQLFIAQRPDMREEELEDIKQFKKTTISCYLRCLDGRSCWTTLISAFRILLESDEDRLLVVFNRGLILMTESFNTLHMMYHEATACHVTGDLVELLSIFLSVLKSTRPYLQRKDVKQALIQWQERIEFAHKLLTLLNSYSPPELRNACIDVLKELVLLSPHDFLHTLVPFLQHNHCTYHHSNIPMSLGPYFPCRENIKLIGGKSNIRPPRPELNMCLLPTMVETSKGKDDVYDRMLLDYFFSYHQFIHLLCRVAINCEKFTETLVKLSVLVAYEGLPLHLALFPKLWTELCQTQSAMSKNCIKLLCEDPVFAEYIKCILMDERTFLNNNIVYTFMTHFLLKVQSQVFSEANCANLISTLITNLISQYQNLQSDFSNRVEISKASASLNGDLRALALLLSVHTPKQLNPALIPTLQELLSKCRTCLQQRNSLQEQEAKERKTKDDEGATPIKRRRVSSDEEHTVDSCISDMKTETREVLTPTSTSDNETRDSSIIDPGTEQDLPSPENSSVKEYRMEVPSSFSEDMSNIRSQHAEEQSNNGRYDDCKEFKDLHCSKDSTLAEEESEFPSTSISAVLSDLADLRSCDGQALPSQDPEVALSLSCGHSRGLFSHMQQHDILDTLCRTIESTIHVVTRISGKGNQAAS

Cc1cccnc1NC(=O)C1CCN(C(=O)CCl)CC1.Cl
inactive: USP34 -0.124 | USP36 -0.102 | USP38 -0.157 | USP39 0.0484 | USP4 0.0404
